aDG glyco up = increases alpha dystroglycan glycosylation; Pro5-aDG cells, alpha-DG glycosylation AlphaScreen (IIH6); 0% Pro5, 100% B10-LARGE cell signal; actives 0.22% (n = 360,000); AID 624168; activation, % at 10 µM;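 active = activation of at least 8% versus controls, or a plate z-score of at least 8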;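 note: Pro5 are CHO cells carrying HIG-tagged alpha-DG that lacks glycosylation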
A1 inh = inhibitors of the anti-apoptotic protein A1, read as caspase activation | actives 0.066% (n = 330,000) | MEF A1-2A-BIM cells, Caspase-Glo 3/7 luminescence, 3 h; percent of clofoctol response, vehicle zero | AID 2462 | caspase activation, % (test concentration not listed);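 active = over half of replicate activation scores above 10%, or exactly half above 10 with the replicate mean above 10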
SUMO Mot1 rescue = blocks SUMOylation pathway, rescuing yeast Mot1-301 growth | S. cerevisiae Mot1-301 growth rescue, ATP luminescence, 38.5C; percent above DMSO median, 100 means doubled | growth rescue, % at 18.8 µM | actives 1% (n = 320,000);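 active = every valid replicate shows activation above 250% relative to neutral control wells; inactive = the rest, any valid replicate at or below 250%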
ARNT-TACC3 inh = ARNT/TACC3 interaction disruption; AlphaScreen His-ARNT PAS-B/GST-TACC3 binding, luminescence; TACC3 fragment carries E629A point mutation; inhibition, % at 9.99 µM; Q9Y6A5; actives 0.66% (n = 390,000);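 active = mean inhibition of replicates at least 50% and at least half of replicates each reaching 50%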
AI-2 QS modul = modulates the Vibrio harveyi AI-2 quorum sensing system. AID 2094. activity change, % at 7.5 µM. actives 0.4% (n = 300,000). Vibrio harveyi JMH597 AI-2 luminescence/OD600 ratio, 9 h; hits give low values; strain lacks LuxN and CqsS sensors; 0 = neutral-control median; in the data active = activity change below about -75%, passing the limit was not always enough;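 note: luminescence divided by OD600 gain over 9 h not by final OD600 alone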
Of the large screens only hits and unclear results are named; the others gave an inactive call. This is a sample that favours compounds with a hit; in the whole collection about 1.8% have one here.

CCc1nnc(NC(=O)c2cc(S(=O)(=O)N3CCN(c4ccccc4)CC3)ccc2Cl)s1	none (no result: ARNT-TACC3 inh)
Cc1ccc(CNCc2ccccc2Cl)cc1	none
O=C(CNC(=O)Cc1ccccc1)NCC(=O)OCC(=O)c1cccc2ccccc12	none
Cc1ccc(-c2nnn(CC(=O)NCCc3ccc4c(c3)OCO4)n2)o1	SUMO Mot1 rescue 328.8
NC(=S)Nn1c(CCC(=O)O)ccc1-c1ccccc1	none
CCOC(=O)C(=O)Nc1nccs1	none
O=C1CN(C(=O)c2ccccc2F)C(c2ccc(F)cc2)c2cc(Br)ccc2N1 (stereo unspecified)	none
CCCOC(=O)Nc1cc(OC)c(Cl)cc1OC	none
C=CCn1c(Cc2nc3ccc(Cl)cc3[nH]2)n[nH]c1=S	ARNT-TACC3 inh 36.5
O=C(/C=C/c1ccc(Br)cc1)NC(=S)N1CCOCC1	none
Cc1ccc(-c2cnc3c(c2)C(=O)N([C@H](C)CO)C[C@H](C)[C@@H](CN(C)C)O3)cc1	none (no result: aDG glyco up, A1 inh, SUMO Mot1 rescue, AI-2 QS modul)
COc1cc(/C=C(\C#N)C(=O)c2ccc(O)c(O)c2)cc(I)c1O	ARNT-TACC3 inh 51.1 (no result: AI-2 QS modul)
Cc1cccc(N2CCN(C(=S)NC3CCCCC3)CC2)c1C	SUMO Mot1 rescue active
CCCCc1nnc(NC(=O)c2ccc(N3CCCC3=O)cc2)s1	none (no result: ARNT-TACC3 inh)
NC(=S)N=Nc1c(O)cc(O)c2[nH]c(=O)ccc12	ARNT-TACC3 inh 64 (no result: A1 inh, SUMO Mot1 rescue, AI-2 QS modul)
Cc1ccc(N2C(=O)CC(Sc3cccs3)C2=O)cc1 (stereo unspecified)	SUMO Mot1 rescue 319.6
CCN1C(=O)CC(C(=O)NC)SC1=Nc1cc(Cl)c(O)c(Cl)c1 (stereo unspecified)	ARNT-TACC3 inh 22.6
S=C(Nc1ccc2nc(-c3ccccn3)c(-c3ccccn3)nc2c1)N1CCCCC1	ARNT-TACC3 inh 70 (no result: A1 inh, SUMO Mot1 rescue, AI-2 QS modul)
Cc1cc(C)n(CC(=O)N/N=C/c2cc([N+](=O)[O-])ccc2O)n1	ARNT-TACC3 inh 72.2
CCc1ccc(C(=O)NNc2ccc(S(N)(=O)=O)cc2)cc1	none
Cc1cc2c(cc1S(=O)(=O)Nc1c(C)cccc1C)n(C)c(=O)c(=O)n2C	none (no result: ARNT-TACC3 inh)
COc1ccccc1C(=O)NNC(=O)C(=O)Nc1cccc(Cl)c1C	none (no result: ARNT-TACC3 inh)
O=S(=O)(NC(=NCc1ccccc1)c1ccccc1F)c1ccccc1	none
Cc1cccc(-c2nc(CS(=O)CC(=O)N3CCc4ccccc4C3)c(C)o2)c1 (stereo unspecified)	none
COc1cc(Cl)c(S(=O)(=O)N2CCCC2)cc1Cl	none
COc1ccccc1C(=O)Nc1nnc(S(=O)(=O)N2CCCCCC2)s1	SUMO Mot1 rescue 337
CC(C)(C)c1ccc(OCC(=O)N/N=C/C2CC=CCC2)cc1 (stereo unspecified)	ARNT-TACC3 inh 25
COc1ccc(Oc2coc3cc(O)ccc3c2=O)cc1	AI-2 QS modul -94
CC(=O)Nc1ccc(Nc2ncnc3c2cnn3-c2ccccc2)cc1	none
CCN1CCN(c2nc(-c3ccccn3)nc3ccccc23)CC1	ARNT-TACC3 inh 46.0 (no result: SUMO Mot1 rescue)
COc1ccc(Cc2nc(-c3ccc(Br)cc3)no2)cc1	AI-2 QS modul -76.0 (no result: A1 inh)
CCCc1nnc(NS(=O)(=O)c2ccc(OC)cc2)s1	SUMO Mot1 rescue 774
Cc1nc2ccc(S(=O)(=O)NCC(=O)NC(C)c3ccccc3)cc2s1 (stereo unspecified)	AI-2 QS modul -97
CCC(C)c1ccc(O)c(NC(=O)c2cncc(Br)c2)c1 (stereo unspecified)	AI-2 QS modul -85.1
C[C@@H]1CC[C@@]2(O[C@H](CCO)C[C@H](O)[C@H]2O)O1	none
Cc1ccc(OCc2ccc(C(=O)Nc3c(C)nn(Cc4c(F)c(F)c(F)c(F)c4F)c3C)o2)c([N+](=O)[O-])c1	aDG glyco up 4.0
CC1(OC(=O)c2cccs2)C(=O)C=C2C=C3CCCN3C=C2C1=O (stereo unspecified)	ARNT-TACC3 inh 8.4
Cn1cnc([N+](=O)[O-])c1S(=O)(=O)Oc1ccccc1	none (no result: A1 inh, SUMO Mot1 rescue, AI-2 QS modul)
CN1CCN(C(c2cccnc2)c2ccc3cccnc3c2O)CC1 (stereo unspecified)	ARNT-TACC3 inh 68
